Hit rate of the full screen: of about 2,100 compounds, about 590 (28%) were called active. Inconclusive results (about 42%) are left out. The list shows a part of the results. A number with no mark means an inactive call. Calls come from the whole dose curve; as a rule, active = well fitted inhibition curve with a large enough effect; inconclusive = small, poorly fitted or top-dose-only effect; inactive = flat fitted curve, though single readings scatter.
Molecular target: DNA dC->dU-editing enzyme APOBEC-3F (Homo sapiens) (UniProt Q8IUX4)
Experiment: qHTS for inhibitors of Vif-A3F interactions: Cherry picks; note: nearly all actives have a fitted effect of over 70% in size;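 for max response: % of control where 0% means no effect; active compounds raise eYFP fluorescence by blocking Vif-driven A3F loss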
Details: HeLa A3F-eYFP + Vif (tagged APOBEC3F with the HIV-1 protein that degrades it), eYFP fluorescence, 24 h
Excerpt: The recent discovery and characterization of host restriction factors, which provide a potent defense to invading retroviruses, has provided new targets for antiviral drug development. APOBEC3G (A3G) and APOBEC3F (A3F) are potent cytidine deaminases that block HIV-1 replication; HIV-1 expresses the Vif protein, which counteracts A3G and A3F by binding to them and inducing their proteasomal degradation. The Vif-A3G and Vif-A3F interactions provide two potential targets for development of small molecules which can interfere with the ability of Vif to degrade A3G or A3F. […] To identify inhibitors that can interfere with Vif mediated degradation of A3G and A3F, we have developed Hela cell lines that stably express A3G or A3F tagged with eYFP at the C-terminal end (A3G-eYFP or A3F-eYFP, respectively) and Vif. In the absence of an inhibitor, Vif induces degradation of A3G-eYFP and A3F-eYFP, and the cells are not fluorescent. In the presence of an inhibitor, it is expected that Vif will be unable to degrade A3G-eYFP and/or A3F-eYFP, resulting in an increase in yellow fluorescence. In this assay, Vif A3F was screened against the cherry picks ordered from the MLSMR. NIH Chemical Genomics Center [NCGC] NIH Molecular Libraries Probe Centers Network [MLPCN] MLPCN Grant: MH093245 Assay Submitter (PI): Vinay Pathak, National Cancer Institute
A3F-Vif cells were harvested from T225 flask and resuspended in phenol free OPTI-MEM medium with 5% FBS. Then 5 uL of 140,000 cells/mL resuspended cells was dispensed into each well of low base Aurora COC 1,536-well plates (black walled, clear bottom) using a Multidrop Combi dispenser. After overnight culture at 37 deg C with 5% CO2, a total of 23 nL of compounds at 5 selected concentrations from the NPC or positive control (2 mM stock of MG132) in DMSO was transferred to each well of the assay plate using a pintool (Kalypsys, San Diego, CA), and the plates were further incubated at 37 deg C with 5% CO2 for 24 hours. After that, the plates were measured on Acumen Explorer (TTP Lab Tech). The fluorescence was detected by 488 nm/Ex and […].
Potency is the fitted concentration of half-maximal effect.

Sequence of DNA dC->dU-editing enzyme APOBEC-3F (Homo sapiens) (Q8IUX4 whole entry, looked up): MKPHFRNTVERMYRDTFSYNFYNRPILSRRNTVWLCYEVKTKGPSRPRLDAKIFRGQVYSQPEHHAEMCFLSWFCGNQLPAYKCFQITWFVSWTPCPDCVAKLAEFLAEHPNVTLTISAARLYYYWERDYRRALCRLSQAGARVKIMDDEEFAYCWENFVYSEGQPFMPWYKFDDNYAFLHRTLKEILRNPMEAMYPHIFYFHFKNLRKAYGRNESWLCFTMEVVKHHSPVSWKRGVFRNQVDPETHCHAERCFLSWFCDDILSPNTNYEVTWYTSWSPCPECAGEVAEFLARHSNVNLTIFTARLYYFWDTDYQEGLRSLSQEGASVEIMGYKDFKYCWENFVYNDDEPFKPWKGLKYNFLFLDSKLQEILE

| SMILES | Potency | max response |
| --- | --- | --- |
| O=c1[nH]c(=O)n(Cc2ccccc2Cl)c(O)c1/C=C1/C=CC=N1 | 9.2 µM (active) | – |
| O=Cc1c(C(=O)O)n(Cc2ccc(Cl)cc2)c2ccccc12 | 20.6 µM (active) | – |
| CCN(CC)c1ccc(/C=C2\C(=O)NC(=S)N(C)C2=O)o1 | 14 µM (active) | – |
| CCN(CC)c1ccc(N=Cc2c(O)n(Cc3ccccc3)c(=O)[nH]c2=O)cc1 | 3.26 µM (active) | – |
| Cc1nn(Cc2ccccc2)c(C)c1C(=O)OCC(=O)Nc1ccccc1SCC#N | 14 µM (active) | – |
| O=C1NC(=S)SC1=Cc1ccc(N(CCCl)CCCl)cc1 | 14 µM (active) | – |
| CCCCNC(=O)/C(C#N)=c1\s/c(=C\c2ccccc2OC(F)F)c(=O)n1CCCOC | 16.4 µM (active) | – |
| CN1/C(=C\C=C2C(=O)NC(=O)NC2=O)C(C)(C)c2ccccc21 | – | -9.38% |
| CN1C(=O)C(=Cc2ccc(N3CCCCC3)o2)C(=O)N(C)C1=S | 5.17 µM (active) | – |
| CN1C(=O)C(=Cc2ccc(N3CCOCC3)o2)C(=O)N(C)C1=O | 18.4 µM (active) | – |
| O=C1NC(=O)N(c2ccc3c(c2)OCO3)C(=O)/C1=C\c1ccc(N2CCCCC2)o1 | 18.4 µM (active) | – |
| COC(=O)C1=C(C)N(Cc2ccco2)C(=O)/C1=C\c1ccc(N(C)C)cc1 | 13 µM (active) | – |
| COc1cc(C2C(C#N)=C(N)Oc3cc(O)ccc32)cc(OC)c1OC (stereo not drawn) | 1.98 µM (active) | – |
| CCCCCn1c(NC(=O)c2ccco2)c(C(=O)OCC)c2nc3ccccc3nc21 | 15.8 µM (active) | – |
| CC(C)c1ccc(N2C(=O)NC(=O)/C(=C\C=C\c3ccco3)C2=O)cc1 | 17.7 µM (active) | – |
| CCN(CC)c1ccc(N=Cc2c(O)n(CCC3=CCCCC3)c(=O)[nH]c2=O)cc1 | 3.66 µM (active) | – |
| O=C1NC(=O)N(c2ccc3c(c2)OCO3)C(=O)/C1=C/c1ccc(N2CCCCC2)o1 | 23.1 µM (active) | – |
| Cc1ccc(/C=C2/C(=O)NC(=O)N(CCc3ccc(F)cc3)C2=O)s1 | – | -13.3% |
| CN1C(=O)C(=Cc2ccc(N3CCOCC3)o2)C(=O)N(C)C1=S | 23.1 µM (active) | – |
| CN1C(=O)/C(=C\c2ccc(N3CCCCC3)o2)C(=O)NC1=S | 14 µM (active) | – |
| CN1CCN(c2ccc(/C=C3\C(=O)NC(=S)N(c4cccc(Br)c4)C3=O)o2)CC1 | 18.4 µM (active) | – |
| Cc1cc(N2CCCC2)ccc1C=C(C#N)C#N | 7.31 µM (active) | – |
| CC/C(=N\NC(=O)c1ccccc1O)c1c(O)n(Cc2ccccc2)c(=O)[nH]c1=O | – | -28.7% |
| Nc1ccc2c3c(cccc13)-c1ccccc1-2 | 4.11 µM (active) | – |

| SMILES | Potency | max response |
| --- | --- | --- |
| O=C1NC(=O)N(Cc2ccc(F)cc2)C(=O)/C1=C\c1ccoc1 | – | -24.2% |
| O=C(Cc1ccccc1)c1ccccn1 | 17.7 µM (active) | – |
| Cc1cccc(CN2CCCC(C(=O)c3cccc(OC(C)C)c3)C2)n1 (stereo not drawn) | – | 3.61% |
| Cc1ccccc1-n1c(/C=C/c2ccc(N(C)C)cc2)nc2ccccc2c1=O | 3.26 µM (active) | – |
| CCS(=O)(=O)N1N=C(c2cccc(NS(C)(=O)=O)c2)CC1c1ccccc1 (stereo not drawn) | 23.1 µM (active) | – |
| CN1C(=O)/C(=C/c2ccc(N3CCCCCC3)o2)C(=O)NC1=S | 12.5 µM (active) | – |
| Cc1cccc(-n2c(/C=C/c3c(C)[nH]c4ccccc34)nc3ccccc3c2=O)c1 | 20.6 µM (active) | – |
| CC(=O)OC1C2(CC3N4C(=O)C5(CO)SSC4(CC31O)C(=O)N5C)OC(C)C(C)(C)C2=O (stereo not drawn) | 6.27 µM (active) | – |
| O=C1NC(=O)N(Cc2ccc(F)cc2)C(=O)/C1=C\C=C\c1ccco1 | – | -29.5% |
| CN(C)c1ccc(/C=C/C=C2/C(=O)NC(=O)N(c3ccccc3)C2=O)cc1 | 16.4 µM (active) | – |
| Cc1ccc(N2C(=O)NC(=O)/C(=C\C=C\c3ccco3)C2=O)cc1C | – | -16.6% |
| CC1=CC(=Cc2sc3ccccc3[n+]2C)C=C(C)O1 | 5.17 µM (active) | – |
| CC(C)CCCn1c(O)c(/C=C2/C=CC=N2)c(=O)[nH]c1=O | 18.4 µM (active) | – |
| CCC(C)N1C(=O)/C(=C\c2ccc(N3CCCCCC3)cc2)C(=O)NC1=S (stereo not drawn) | – | -14.3% |
| O=c1c2ccccc2nc(/C=C/c2ccc([N+](=O)[O-])o2)n1-c1ccc(O)cc1 | 12.5 µM (active) | – |
| Cc1cc(/C=C2\C(=O)NC(=O)N(c3ccc(Br)cc3)C2=O)c(C)n1C | – | -6.73% |
| CCCCn1c(O)c(C(=O)/C=C/c2c[nH]c3ccccc23)c(=O)[nH]c1=O | 12.5 µM (active) | – |
| COc1ccccc1-n1c(/C=C/c2ccc(O)cc2)nc2ccccc2c1=O | – | -0.327% |
| ClCCN(CCCl)c1ccc(C=Cc2ccncn2)cc1 | – | -17% |
| O=c1nc(/C=C/c2ccc(Cl)cc2Cl)cc(C(F)(F)F)[nH]1 | – | -25.1% |
| Cc1ccc(CNC(=O)c2ccccc2NC(=O)c2nsc3ccccc23)cc1 | 20.6 µM (active) | – |
| O=c1[nH]c(CN2CC=C(c3ccccc3)CC2)nc2scc(-c3ccccc3)c12 | 18.4 µM (active) | – |
| COCCNC(=O)c1c(NC(=O)c2ccc(Br)o2)n(Cc2ccccc2)c2nc3ccccc3nc12 | – | -6.71% |
| CCN(CC)c1ccc(C=C2C(=O)N(C)C(=S)N(C)C2=O)o1 | 3.96 µM (active) | – |
